{"source": "PubChem BioAssay AID463173", "about": "(ICCB-Longwood Screening Facility, Harvard Medical School, 2010)", "note": "The whole screen tested about 52,000 compounds, of which about 4,300 (8.3%) were called active. For the sample, actives were picked, then their nearest neighbours and some compounds at random. Values without a mark were called inactive. No stated cut-off is given here; in the data, active means survival mostly below about 52% (no sharp cut-off); inactive means mostly above about 56%.", "data": [{"tested_on": "DeltatarO mutant", "experiment": "growth inhibition of S. aureus wild type versus tarO mutant, primary screen, teichoic acid synthesis inhibitors, RN4220, OD600 (AID 463173)", "conditions": "OD600, 18 h, active compounds read low, screened at 18.75 µg/mL (by protocol)", "values": [{"smiles": "NC(=O)C1CCN(C(=O)Cn2c(-c3cccs3)cc3ccccc32)CC1", "survival": "73%"}, {"smiles": "CCOCCCNC(=O)c1c[nH]c2ccc(S(=O)(=O)Nc3cccc(Cl)c3C)cc2c1=O", "survival": "93%"}, {"smiles": "Cc1ccc(NC(=O)CCn2c(=O)c3cccn3c3ccccc32)cc1Cl", "survival": "45% (active)"}, {"smiles": "Oc1ccccc1Nc1nc2ccccc2n2nnnc12", "survival": "80%"}, {"smiles": "O=c1oc2ccc3ccccc3c2cc1-c1nnc(Nc2ccc(F)cc2)s1", "survival": "78%"}, {"smiles": "c1ccc(Cn2nnnc2C(c2ccccc2)N2CCN(Cc3ccncc3)CC2)cc1", "note": "(configuration not stated)", "survival": "78%"}, {"smiles": "CC1CCN(C(=O)c2ccc3nc(N4C(=O)CCC4=O)sc3c2)CC1", "survival": "95%"}, {"smiles": "Cc1cc2nc(-c3ccc(OCc4ccc(F)cc4)cc3)cc(C(F)(F)F)n2n1", "survival": "34% (active)"}, {"smiles": "COc1ccccc1N1CCN(C(=O)c2cn(C)c3ccc(S(=O)(=O)N(C)C4CCCCC4)cc3c2=O)CC1", "survival": "83%"}, {"smiles": "CCc1ccc(CNC(=O)CN2C(=O)c3cccnc3Oc3ccc(C)cc32)cc1", "survival": "72%"}, {"smiles": "COc1ccc(-c2ccc(CCC(=O)O)n2CC(=O)Nc2cccc(Cl)c2C)cc1", "survival": "46%"}, {"smiles": "Cc1ccc(OCC(O)Cn2c(=N)n(CCN3CCCCC3)c3ccccc32)cc1", "note": "(configuration not stated)", "survival": "36% (active)"}, {"smiles": "CCOC(=O)c1nc(Nc2ccc(OC)cc2)c2ccccc2n1", "survival": "153%"}, {"smiles": "CCN(CC)S(=O)(=O)c1ccc(-n2cnnn2)c(C)c1", "survival": "111%"}, {"smiles": "CC(C)c1cc(C(=O)NCc2ccccc2)no1", "survival": "54%"}, {"smiles": "C=C(C)CSc1nc2sc3c(c2c(=O)n1CCCC)CCCC3", "survival": "-3% (active)"}, {"smiles": "O=S(=O)(NCCc1ccccc1)c1ccc(N2CCCCS2(=O)=O)cc1", "survival": "52% (active)"}, {"smiles": "COc1ccccc1CNC(=O)CCC1N=C2c3ccccc3N=C(SCc3cccc(Cl)c3)N2C1=O", "note": "(configuration not stated)", "survival": "49%"}, {"smiles": "COc1ccccc1OC(C)C(=O)Nc1c(C(=O)c2ccc(Cl)cc2)oc2ccccc12", "note": "(configuration not stated)", "survival": "81%"}, {"smiles": "O=C(Nc1ccc(N2CCOCC2)cc1)c1ncn[nH]1", "survival": "86%"}, {"smiles": "COc1ccc(-c2nc(CSc3nncn4c3cc3oc(C)cc34)c(C)o2)cc1", "survival": "56%"}, {"smiles": "Cc1ccc(/C=C/c2onc(C)c2S(=O)(=O)N2CCC(C(=O)Nc3cc(C)ccc3C)CC2)cc1", "survival": "78%"}, {"smiles": "COCCOC(=O)Cn1nnc2sc(-c3ccccc3)cc2c1=O", "survival": "65%"}, {"smiles": "COc1ccccc1N1CCN(C(=O)c2ccc3c(c2)N(Cc2cc(C)ccc2C)C(=O)c2ccccc2S3(=O)=O)CC1", "survival": "74%"}, {"smiles": "O=C(c1ccc(Cl)cc1)C1CCN(C(=O)N2CCOCC2)CC1", "survival": "66%"}, {"smiles": "CCCCSCCCNC(=O)CN1C(=O)c2cccnc2Oc2ccc(Cl)cc21", "survival": "94%"}, {"smiles": "CCc1ccccc1NC(=O)Cn1c(=O)n(Cc2ccccc2)c(=O)c2c(C)c(C(=O)N(C)C)sc21", "survival": "67%"}, {"smiles": "O=C(NCc1ccc(Cl)cc1)c1ccc(Cn2c(=O)c3cccn3c3cccnc32)cc1", "survival": "49%"}, {"smiles": "Cc1ccc(-c2cc(C(=O)N(Cc3ccc(C(C)(C)C)cc3)Cc3ccco3)no2)cc1", "survival": "113%"}, {"smiles": "CC(=O)N1CCc2cc(CNS(=O)(=O)c3ccc(Br)s3)ccc21", "survival": "73%"}, {"smiles": "COc1ccc(-c2nc(CN3CCC(C(=O)NCCCN4CCN(c5ccccc5F)CC4)CC3)c(C)o2)cc1OC", "survival": "70%"}, {"smiles": "Cc1c(NC(=O)c2cccs2)cccc1-c1nc2cc(Cl)ccc2o1", "survival": "42%"}, {"smiles": "Cc1ccc(NC(=O)c2ccccc2Br)c(C(=O)c2ccccc2)c1", "survival": "26% (active)"}, {"smiles": "O=CN1CCN(C(=O)c2ccc(F)cc2)CC1", "survival": "78%"}, {"smiles": "COc1ccc(-c2cn3c(n2)sc2cc(C(=O)NCCCN4CCCCC4)ccc23)cc1", "survival": "69%"}, {"smiles": "CC(C)(C)C1CCc2oc3ccc(NS(=O)(=O)c4ccc(C(=O)O)cc4)cc3c2C1", "note": "(configuration not stated)", "survival": "16% (active)"}, {"smiles": "O=C(Nc1cc(-c2nc3cc(Cl)ccc3o2)ccc1Cl)c1cc2ccccc2o1", "survival": "82%"}, {"smiles": "Cc1ccc(N2CCN(S(=O)(=O)c3nnc(NC(=O)c4ccccc4)s3)CC2)cc1", "survival": "57%"}, {"smiles": "Cc1cc(C)cc(NC(=O)C(Cc2ccccc2)NS(=O)(=O)c2ccc3c(c2)CCC(=O)N3)c1", "note": "(configuration not stated)", "survival": "77%"}, {"smiles": "O=C(NCc1ccco1)c1ccc2c(c1)N(Cc1ccccc1F)C(=O)c1ccccc1S2=O", "note": "(configuration not stated)", "survival": "90%"}, {"smiles": "CCOCCCNC(=O)c1[nH]c2cc(C)ccc2c1Sc1ccc(Cl)cc1", "survival": "85%"}, {"smiles": "O=C(Nc1ccc2nc(SCC(=O)N3CCOCC3)sc2c1)c1ccc(Cl)cc1", "survival": "68%"}, {"smiles": "CCSc1nc(-c2ccccc2OC)nc2c1Cc1c(CO)cnc(C)c1O2", "survival": "80%"}, {"smiles": "COC(=O)c1cc2oc(C)cc2n1Cc1ccc(Cl)cc1", "survival": "73%"}, {"smiles": "O=C(NCc1ccccc1)c1nn(-c2ccccc2)nc1CO", "survival": "108%"}, {"smiles": "COc1ccc(C2C=C(c3ccccc3)Nc3nc(NS(=O)(=O)c4ccc(Cl)cc4)nn32)cc1", "note": "(configuration not stated)", "survival": "3% (active)"}, {"smiles": "COc1ccc(-c2cn3cccnc3n2)cc1NC(=O)Cc1ccccc1", "survival": "82%"}, {"smiles": "Cc1ccc(NC(=O)CSc2nc(C)cc(C)c2C(=O)Nc2cccc(C)c2)cc1", "survival": "49%"}, {"smiles": "C=Cc1ccc(COc2ccc3oc(-c4ccccc4)c(C(=O)OCC)c3c2)cc1", "survival": "45% (active)"}, {"smiles": "O=C(Cn1c(SCC(=O)Nc2ccc(F)cc2)nc2ccccc21)NCc1ccc(F)cc1", "survival": "91%"}, {"smiles": "Cc1ccc2[nH]c(C)c(CCNC(=O)c3cc4cc(Br)ccc4oc3=O)c2c1", "survival": "37% (active)"}, {"smiles": "COC(=O)CSc1nnc2n(-c3ccccc3)c(=O)c3c4c(sc3n12)COC(C(C)C)C4", "note": "(configuration not stated)", "survival": "123%"}, {"smiles": "Cc1ccc(NC(=O)Cn2c(=O)n(CCCCC(=O)NCc3ccc4c(c3)OCO4)c(=O)c3ccccc32)cc1", "survival": "72%"}, {"smiles": "COc1ccc(N(C(=O)c2ccc(C(C)(C)C)cc2)S(=O)(=O)c2ccc(Cl)cc2)cc1", "survival": "81%"}, {"smiles": "COC(=O)c1ccc(Cn2nnc3c(=O)[nH]c(C4CCCN(S(=O)(=O)c5ccccc5Cl)C4)nc32)cc1", "note": "(configuration not stated)", "survival": "68%"}, {"smiles": "CC(C)CCOc1ccccc1Cn1c(=O)sc2ccccc21", "survival": "3% (active)"}, {"smiles": "CCCc1cc(=O)[nH]c(Nc2cc(Cl)ccc2OC)n1", "survival": "68%"}, {"smiles": "COc1ccc(CCNC(=O)CCCn2c(=O)c3ccccc3n(Cc3ccccc3C#N)c2=O)cc1OC", "survival": "87% (active)"}, {"smiles": "CCc1ccc(-c2nn(CC(=O)NC3CCCC3)c3c2cnc2ccc(F)cc23)cc1", "survival": "105%"}, {"smiles": "O=C(COc1ccc(S(=O)(=O)NC2CCCCC2)cc1Cl)NCc1ccccn1", "survival": "104%"}, {"smiles": "COc1ccccc1CNC(=O)CCn1cnc2ccccc2c1=O", "survival": "-5% (active)"}, {"smiles": "CCC(C)NC(=O)c1cn(CC)c2ccc(S(=O)(=O)N3CCc4ccccc4C3)cc2c1=O", "note": "(configuration not stated)", "survival": "35% (active)"}]}]}
